Source: PubChem BioAssay (National Center for Advancing Translational Sciences (NCATS))
OvCa metastasis – ovarian cancer metastasis inhibition, 3D TME model. Potency, µM (series often up to 45.8 µM), hits mostly inhibitors. AID 1963576. SKOV3ip1-GFP adhesion/invasion on 3D omental model, fluorescence. 46,000 tested, 0.1% active; note: nearly all actives have a fitted effect of over 65% in size
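qHTS, 4-pt dose (0.36-46 umol/L); SKOV3ip1-GFP, 1,200 cells/well, no FBS; primary omental fibroblast/mesothelial co-culture 48 h pre-grown; 2 h RT + 16 h 37 C; PBS wash, 4% PFA; GFP count 488/509 nm.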
NTMT1 inh – blocks human N-terminal methyltransferase 1 activity. Q9BV86. NTMT1 MTase-Glo SAH luminescence, purified enzyme. Potency, µM (series often up to 114 µM), actives largely listed as inhibitors. 59,000 tested, 2.5% active; note: nearly all actives have a fitted effect of over 65% in size
Target sequence (Q9BV86 whole entry, looked up): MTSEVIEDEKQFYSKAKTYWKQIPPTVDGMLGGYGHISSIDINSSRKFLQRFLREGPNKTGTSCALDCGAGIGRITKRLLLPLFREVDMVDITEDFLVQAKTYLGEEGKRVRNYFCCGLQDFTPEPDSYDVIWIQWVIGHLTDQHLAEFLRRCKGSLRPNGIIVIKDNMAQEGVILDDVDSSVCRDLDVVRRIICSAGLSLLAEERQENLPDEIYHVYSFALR
p53null 32C kill – p53 null cell cytotoxicity, permissive temperature; Potency, µM (top dose mostly 46.1 µM), most hits filed as cytotoxic; 55,000 tested, 0.62% active; H1299-neo p53 null cells, ATP luminescence, 24 h, 32C; note: nearly all actives have a fitted effect of over 55% in size
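We seeded p53-null H1299-neo cells, incubated them overnight at 37C, and added compounds across a range up to 46 uM. After 24 hours at 32C, ATP reagent was applied for 20 min at room temperature and luminescence recorded.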
p53null 39C kill – selectivity test: cytotoxicity in p53 null cells, nonpermissive temperature; H1299 p53-null (neo) cells, 39C, ATPlite viability, 24 h; Potency, µM (titrated, usually from 46.1 µM), most hits filed as cytotoxic; 55,000 tested, 0.97% active; note: nearly all actives have a fitted effect of over 50% in size
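Following overnight plating at 37C (600 cells/well), H1299-neo or H1299-p53A138V cells are dosed up to 46 uM. Incubation lasts 24 hr at 39C before ATP detection.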
GPR32 ag – agonists of human resolvin D1 receptor DRV1 (GPR32); O75388; CHO-K1 GPR32 beta-arrestin PathHunter luminescence, 90 min; zero percent set by DMSO-only wells; activation, % at 76.9 µM; 48,000 tested, 2.5% active; AID 1346428;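 active = activation of at least 60% and not above a set upper limit, about 1 call in 100 departs from these limits; inconclusive = activation of 40% to 60%, or above that upper limit; inactive = activation under 40%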
Target sequence (O75388 whole entry, looked up): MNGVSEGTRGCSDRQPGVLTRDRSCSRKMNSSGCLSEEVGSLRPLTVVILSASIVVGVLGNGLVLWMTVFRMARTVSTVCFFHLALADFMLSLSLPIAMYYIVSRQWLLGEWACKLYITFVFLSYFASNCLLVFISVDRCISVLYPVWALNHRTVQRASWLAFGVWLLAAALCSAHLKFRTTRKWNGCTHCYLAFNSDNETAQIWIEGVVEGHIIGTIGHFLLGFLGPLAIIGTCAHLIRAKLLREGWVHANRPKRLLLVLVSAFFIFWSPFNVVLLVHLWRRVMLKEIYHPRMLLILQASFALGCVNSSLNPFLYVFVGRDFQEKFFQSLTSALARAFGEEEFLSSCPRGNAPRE
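Luminescent readout of beta-Gal complementation quantifies ligand-induced beta-arrestin association with GPR32 in CHO-K1 cells; 90 min compound incubation at 37 °C, detection 1 h at room temperature.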
GALC G270D act – enhancers of human galactocerebrosidase G270D mutant activity in cells; P54803; 145M-Twi-hGALC-G270D cells (Twitcher mouse brain line with human GALC G270D), HMU-beta-Gal fluorescence, 48 h; Potency, µM (highest dose often 57.5 µM), most hits filed as activators; 45,000 tested, 0.1% active; note: nearly all actives have a fitted effect of over 65% in size
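Live 145M-Twi cells (Twitcher mouse brain-derived, GALC-null) stably expressing human GALC-G270D, with a wild-type GALC line, were compound-treated. Residual GALC activity was then read as fluorescence from 0.1 mM final HMU-β-gal at pH 5.2; higher signal means activation.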
Hits are given with their value; 0 = inactive; ? = inconclusive; - = not tested or not shown; ! = not active in a repeat; [ ] = dose if it differs, or a comment. Most compounds without a hit are left out; they make up all but 4% or so of the library. Unless noted, calls come from the whole dose curve; as a rule, active = well fitted curve in the direction sought with a large enough effect; inconclusive = small, poorly fitted or top-dose-only effect, or another doubt; inactive = no such curve, though single readings can be large; an effect the other way counts as inactive or inconclusive.

SMILES | OvCa metastasis | NTMT1 inh | p53null 32C kill | p53null 39C kill | GPR32 ag | GALC G270D act
COCCNc1nc(NCc2cccc(Cl)c2)c2cnn(C)c2n1 | 0 | 0 | 0 | 0 | ? | 0
Nc1nc(Nc2ccc3c(c2)CC[C@@H](N2CCCC2)CC3)nn1-c1cc2c(nn1)-c1ccccc1CCC2 | - | 35µM | - | - | - | -
CCC(c1ccc(O)cc1)C(CC)c1ccc(O)cc1 (stereo unspecified) | 0 | ? | - | - | - | -
CC(C/C=C/C(C)(C)O)C1CCC(C)(O)C(O)C1 (stereo unspecified) | - | 0 | - | - | - | -
Fc1cc(Nc2nc(-c3ccncc3)nc3ccccc23)ccc1-c1cc(F)c(F)c(F)c1 | - | 0 | - | - | - | -
CN(CC(=O)Nc1cccc(N2CCOCC2)c1)Cc1c(O)ccc2ccccc12 | - | 0 | - | - | - | -
O=C(CCCc1ccccc1)c1ccc2c(c1)OCCO2 | - | - | 10µM | 13µM | - | -
N#Cc1cccc(-c2nc(-c3cccnc3)no2)c1 | - | 0 | - | - | - | -
CC(=O)c1cccc(NC(=O)c2cccn2-c2nnc(N3CCCCC3)s2)c1 | 0 | ? | 0 | 0 | 0 | 0
COc1ccc(C(=O)Nc2ccc(-c3nc4ccccc4[nH]3)cc2)cc1F | - | 0 | - | - | - | -
Nc1ccc2c(c1)C(=O)NS2(=O)=O | - | 0 | - | - | - | -
CCc1ccc2nc(N3CCC(C(=O)O)CC3)sc2c1 | 0 | 0 | 7.94µM | 5.01µM | 0 | 0
O=C(CCC1CCN(Cc2ccccc2)CC1)c1ccc2c(c1)NCCCC2 | - | ? | - | - | 81.2 | 0
O=C(Cn1ncc2ccccc21)N1CCN(c2cccc(C(F)(F)F)c2)CC1 | - | - | 0 | 0 | - | -
COc1cc(Cl)c(C)cc1NC(=O)c1cc2ccc3cccnc3c2[nH]1 | 0 | 0 | 20µM | 0 | 0 | 0
Cc1ccc(NC(=O)C2CCN(S(=O)(=O)c3cccc4nsnc34)CC2)cc1F | 0 | 0 | 0 | 0 | 93 | 0
COc1cc(OC)c(N(C)C(=O)CSc2c3c(nc4ccc(Cl)cc24)CCCC3)cc1Cl | 0 | 0 | 0 | 20µM | 0 | 0
FC(F)(F)c1ccccc1-c1nc(NCc2ccc(Cl)c(Cl)c2)c2ccccc2n1 | - | 0 | - | - | - | -
CCOc1ccc2nc(C)cc(Nc3ccccc3OCC)c2c1 | 0 | 0 | 0 | ? | 90 | 0
CC1CCCN(CCCNC(=O)c2ccc3c(c2)N(Cc2ccc(Cl)cc2)C(=O)c2ccccc2S3(=O)=O)C1 (stereo unspecified) | ? | ? | ? | 16µM | 0 | 0
C=C[C@@H]1[C@H](O[C@@H]2O[C@H](CO)[C@@H](O)[C@H](O)[C@H]2O)OC=C(C(=O)O)[C@H]1CCOC(=O)/C=C/c1ccc(O)c(O)c1 | - | 0 | - | - | - | -
O=c1c(-c2ccc(O)cc2)coc2cc(O)cc(O)c12 | 0 | 71µM! | - | - | 0 | 0
COc1ccc(NC(=O)C(=O)NCC(c2cccnc2)N2CCc3ccccc3C2)cc1 (stereo unspecified) | 0 | 0 | 13µM | 20µM | 0 | 0
Cn1cc(/C=C2\C(=O)Nc3cccnc32)c2ccccc21 | - | 44.7µM | - | - | - | -
O=c1cc[nH]c(=S)[nH]1 | - | ? | - | - | 67.7 | 0
SMILES | OvCa metastasis | NTMT1 inh | p53null 32C kill | p53null 39C kill | GPR32 ag | GALC G270D act
CC(=O)OCc1cc(=O)n2nc(C3CCCCC3)sc2n1 | 0 | 0 | 0 | 0 | 0 | 0
Cc1ccc(NC(=O)C2CCN(S(=O)(=O)c3cccc4nonc34)CC2)cc1C | 0 | 0 | 0 | 0 | 101 | 0
Cc1ccc(Nc2ncnc3c2nc2n3CCCC2)c(Br)c1 | 0 | ? | ? | 11µM | 0 | 0
CC(C)(C)c1ccc(-c2nc3c(N4CCN(Cc5ccc6nccnc6c5)CC4)cccc3[nH]2)cc1 | - | 0 | - | - | - | -
Cc1nc2cccc(N)c2c(=O)n1C1CCC(=O)NC1=O (stereo unspecified) | - | 0 | - | - | - | -
Fc1ccc(-c2nnc(-c3ccc(Cl)cc3Cl)o2)cc1 | - | - | 6.3µM | 11µM | - | -
COc1c(C(CC(C)C)OC(C)=O)ccc(Oc2c(O)cc(C)cc2/C=C/C(C)=O)c1C(=O)O (stereo unspecified) | - | 0 | - | - | - | -
Cc1ccc(-c2ccc(=O)n(CCNCCc3ccccc3)n2)cc1 | - | 0 | - | - | - | -
Cc1ccc(-c2nc(-c3cc4cccc(OCc5cccc(F)c5)c4oc3=O)no2)cc1 | 0 | 0 | 0 | 0 | 82 | 0
COc1ccccc1CCNC(=O)C(=O)NCC(c1ccco1)S(=O)(=O)c1ccc(C)cc1 (stereo unspecified) | 0 | 0 | 0 | 0 | 0 | 7.9µM
CCc1ccc2nc(N3CCN(C(=O)C4CC4)CC3)sc2c1 | 0 | 0 | 0 | 0 | 0 | 0
CCOc1cc(CNCCSc2nnnn2C)cc(Cl)c1OCc1ccc(Cl)cc1 | ? | 0 | ? | 11µM | 0 | 0
Cc1nc(-c2cccc(F)c2)sc1CCNC(=O)c1ccc(F)c(F)c1 | 0 | 0 | 0 | 0 | 62.6 | 0
Cc1ccc(NC(=O)c2cccn2-c2nnc(N3CCCCC3)s2)cc1Cl | 0 | 79µM | 0 | 0 | 0 | 0
CC(=O)Nc1ccc(NS(=O)(=O)c2ccc3[nH]c4c(c3c2)CCCCC4)cc1 | 0 | ? | 0 | 0 | 80 | 0
COc1cc2c(Nc3ccc(Br)cc3F)ncnc2cc1OCC1CCN(C)CC1 | 0 | 35µM! | - | - | 0 | 0
O=S(=O)(Nc1cccc(-c2ccc(N3CCCCC3)nn2)c1)c1ccc(Cl)s1 | 0 | - | 16µM | 10µM | 0 | -
COc1ccc(-c2coc3cc(O)cc(O)c3c2=O)cc1 | 0 | 0 | - | - | - | -
Cc1ccc(CN2CCCn3nc(C(=O)NCCc4ccc(Cl)cc4)cc3C2=O)cc1 | 0 | 0 | 0 | 0 | 115 | 0
N#C/C(=C\c1ccc(-c2cc(Cl)ccc2Cl)o1)C(=O)Nc1ccccc1C(=O)O | 0 | 10µM | 0 | 0 | 111 | 0
O=C(NCCc1nc2ccccc2n1CCOc1ccc(C(F)(F)F)cc1)C1CCCCC1 | - | 0 | - | - | - | -
CC1CC(=O)C2=C(O1)OC1(C)CCC3C(C)(C)C4OC4C(=O)C3(C)C1C2 (stereo unspecified) | - | 0 | - | - | - | -
C=CC(C)(O)CC[C@@H]1[C@@]2(C)CCCC(C)(C)C2CC[C@@]1(C)O (stereo partly specified) | - | 0 | - | - | - | -
